{
  "source": "PubChem BioAssay AID1159580",
  "about": "(chemical genetic matrix, 2015)",
  "experiment": "chemical genetic growth profiling, strain panel (AID 1159580);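 further: tested at 20 µM; growth read once vehicle control cultures reached saturation at 30 °C; 1 = growth at the plate median or of vehicle wells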",
  "settings": "S. cerevisiae deletion strains, growth OD",
  "note": "About 2,000 (36%) of roughly 5,500 compounds were called active. About 18% were inconclusive and are not listed. The list shows a part of the results. Unmarked numbers belong to inactive results. No stated cut-off is given here; in the data, active means normalized growth mostly below about 0.91 (no sharp cut-off); inconclusive means no clear call, values can overlap the other calls; inactive means mostly above about 0.92.",
  "data": [
    {"smiles": "CCCCC(CC)CN1CN(CC(CC)CCCC)CC(C)(N)C1", "note": "(stereo not drawn)", "values": [
      {"measurement": "normalized growth", "setting": "locus YAL013W, strain DEP1, stronger effect = lower value", "value": "0.14 (active)"},
      {"measurement": "normalized growth", "setting": "locus YAL021C, strain ccr4, stronger effect = lower value", "value": "0.0639 (active)"},
      {"measurement": "normalized growth", "setting": "locus YAL026C, strain drs2, stronger effect = lower value", "value": "0.0615 (active)"},
      {"measurement": "normalized growth", "setting": "locus YAL030W, strain snc1, stronger effect = lower value", "value": "0.0534 (active)"},
      {"measurement": "normalized growth", "setting": "locus YBL061C, strain skt5, stronger effect = lower value", "value": "0.0552 (active)"},
      {"measurement": "normalized growth", "setting": "locus YBR009C, strain hhf1, stronger effect = lower value", "value": "0.0618 (active)"},
      {"measurement": "normalized growth", "setting": "locus YBR021W, strain FUR4, stronger effect = lower value", "value": "0.168 (active)"},
      {"measurement": "normalized growth", "setting": "locus YBR023C, strain chs3, stronger effect = lower value", "value": "0.0607 (active)"},
      {"measurement": "normalized growth", "setting": "locus YBR171W, strain sec66, stronger effect = lower value", "value": "0.0721 (active)"},
      {"measurement": "normalized growth", "setting": "locus YBR229C, strain ROT2, stronger effect = lower value", "value": "0.816 (active)"},
      {"measurement": "normalized growth", "setting": "locus YBR231C, strain swc5, stronger effect = lower value", "value": "0.0597 (active)"},
      {"measurement": "normalized growth", "setting": "locus YBR279W, strain paf1, stronger effect = lower value", "value": "0.088 (active)"},
      {"measurement": "normalized growth", "setting": "locus YCL011C, strain gbp2, stronger effect = lower value", "value": "0.0548 (active)"},
      {"measurement": "normalized growth", "setting": "locus YCL016C, strain dcc1, stronger effect = lower value", "value": "0.0625 (active)"},
      {"measurement": "normalized growth", "setting": "locus YCL029C, strain bik1, stronger effect = lower value", "value": "0.573 (active)"},
      {"measurement": "normalized growth", "setting": "locus YCL061C, strain MRC1, stronger effect = lower value", "value": "0.062 (active)"},
      {"measurement": "normalized growth", "setting": "locus YCL069W, strain vba3, stronger effect = lower value", "value": "0.0607 (active)"},
      {"measurement": "normalized growth", "setting": "locus YCR088W, strain abp1, stronger effect = lower value", "value": "0.0577 (active)"},
      {"measurement": "normalized growth", "setting": "locus YDL005C, strain med2, stronger effect = lower value", "value": "0.0691 (active)"},
      {"measurement": "normalized growth", "setting": "locus YDL035C, strain GPR1, stronger effect = lower value", "value": "0.329 (active)"},
      {"measurement": "normalized growth", "setting": "locus YDL040C, strain nat1, stronger effect = lower value", "value": "0.055 (active)"},
      {"measurement": "normalized growth", "setting": "locus YDL074C, strain BRE1, stronger effect = lower value", "value": "0.228 (active)"},
      {"measurement": "normalized growth", "setting": "locus YDL101C, strain DUN1, stronger effect = lower value", "value": "0.417 (active)"},
      {"measurement": "normalized growth", "setting": "locus YDL134C, strain PPH21, stronger effect = lower value", "value": "0.58 (active)"},
      {"measurement": "normalized growth", "setting": "locus YDL185W, strain tfp1, stronger effect = lower value", "value": 1.02},
      {"measurement": "normalized growth", "setting": "locus YDL192W, strain arf1, stronger effect = lower value", "value": "0.0997 (active)"},
      {"measurement": "normalized growth", "setting": "locus YDR001C, strain nth1, stronger effect = lower value", "value": "0.0567 (active)"},
      {"measurement": "normalized growth", "setting": "locus YDR069C, strain doa4, stronger effect = lower value", "value": "0.0614 (active)"},
      {"measurement": "normalized growth", "setting": "locus YDR101C, strain arx1, stronger effect = lower value", "value": "0.573 (active)"},
      {"measurement": "normalized growth", "setting": "locus YDR137W, strain rgp1, stronger effect = lower value", "value": "0.111 (active)"},
      {"measurement": "normalized growth", "setting": "locus YDR150W, strain NUM1, stronger effect = lower value", "value": "0.801 (active)"},
      {"measurement": "normalized growth", "setting": "locus YDR159W, strain sac3, stronger effect = lower value", "value": "0.0869 (active)"},
      {"measurement": "normalized growth", "setting": "locus YDR162C, strain NBP2, stronger effect = lower value", "value": "0.233 (active)"},
      {"measurement": "normalized growth", "setting": "locus YDR195W, strain ref2", "value": "0.116 (active)"},
      {"measurement": "normalized growth", "setting": "locus YDR297W, strain sur2, stronger effect = lower value", "value": "0.0539 (active)"},
      {"measurement": "normalized growth", "setting": "locus YDR318W, strain mcm21, stronger effect = lower value", "value": "0.471 (active)"},
      {"measurement": "normalized growth", "setting": "locus YDR334W, strain swr1, stronger effect = lower value", "value": "0.0598 (active)"},
      {"measurement": "normalized growth", "setting": "locus YDR335W, strain msn5, stronger effect = lower value", "value": "0.0571 (active)"},
      {"measurement": "normalized growth", "setting": "locus YDR388W, stronger effect = lower value", "value": "0.15 (active)"},
      {"measurement": "normalized growth", "setting": "locus YDR392W, strain spt3, stronger effect = lower value", "value": "0.0725 (active)"},
      {"measurement": "normalized growth", "setting": "locus YDR502C, strain sam2, stronger effect = lower value", "value": "0.401 (active)"},
      {"measurement": "normalized growth", "setting": "locus YEL003W, strain gim4, stronger effect = lower value", "value": "0.0521 (active)"},
      {"measurement": "normalized growth", "setting": "locus YEL037C, strain rad23, stronger effect = lower value", "value": "0.0554 (active)"},
      {"measurement": "normalized growth", "setting": "locus YEL061C, strain CIN8 (second series), stronger effect = lower value", "value": "0.0574 (active)"},
      {"measurement": "normalized growth", "setting": "locus YEL061C, strain CIN8, stronger effect = lower value", "value": "0.472 (active)"},
      {"measurement": "normalized growth", "setting": "locus YER015W, strain faa2, stronger effect = lower value", "value": "0.0593 (active)"},
      {"measurement": "normalized growth", "setting": "locus YER016W, strain bim1, stronger effect = lower value", "value": "0.0563 (active)"},
      {"measurement": "normalized growth", "setting": "locus YER110C, stronger effect = lower value", "value": "0.627 (active)"},
      {"measurement": "normalized growth", "setting": "locus YER111C, strain swi4, stronger effect = lower value", "value": "0.0661 (active)"},
      {"measurement": "normalized growth", "setting": "locus YER155C, strain BEM2 (second series), stronger effect = lower value", "value": "0.0846 (active)"},
      {"measurement": "normalized growth", "setting": "locus YER155C, strain BEM2, stronger effect = lower value", "value": "0.425 (active)"},
      {"measurement": "normalized growth", "setting": "locus YER167W, strain BCK2, stronger effect = lower value", "value": "0.55 (active)"},
      {"measurement": "normalized growth", "setting": "locus YFR010W, strain ubp6, stronger effect = lower value", "value": "0.0701 (active)"},
      {"measurement": "normalized growth", "setting": "locus YGL078C, strain dbp3, stronger effect = lower value", "value": 1},
      {"measurement": "normalized growth", "setting": "locus YGL086W, strain mad1, stronger effect = lower value", "value": "0.283 (active)"},
      {"measurement": "normalized growth", "setting": "locus YGL167C, strain pmr1, stronger effect = lower value", "value": "0.0684 (active)"},
      {"measurement": "normalized growth", "setting": "locus YGL173C, strain kem1, stronger effect = lower value", "value": "0.0624 (active)"},
      {"measurement": "normalized growth", "setting": "locus YGL227W, strain vid30, stronger effect = lower value", "value": "0.0601 (active)"},
      {"measurement": "normalized growth", "setting": "locus YGL240W, strain doc1, stronger effect = lower value", "value": "0.0704 (active)"},
      {"measurement": "normalized growth", "setting": "locus YGL248W, strain PDE1, stronger effect = lower value", "value": "0.633 (active)"},
      {"measurement": "normalized growth", "setting": "locus YGL253W, strain hxk2, stronger effect = lower value", "value": "0.0538 (active)"},
      {"measurement": "normalized growth", "setting": "locus YGR078C, strain PAC10, stronger effect = lower value", "value": "0.469 (active)"},
      {"measurement": "normalized growth", "setting": "locus YGR135W, strain pre9, stronger effect = lower value", "value": "0.381 (active)"},
      {"measurement": "normalized growth", "setting": "locus YGR229C, strain SMI1, stronger effect = lower value", "value": "0.0664 (active)"},
      {"measurement": "normalized growth", "setting": "locus YGR252W, strain gcn5, stronger effect = lower value", "value": "0.224 (active)"},
      {"measurement": "normalized growth", "setting": "locus YHR013C, strain ard1, stronger effect = lower value", "value": "0.124 (active)"},
      {"measurement": "normalized growth", "setting": "locus YHR027C, strain rpn1, stronger effect = lower value", "value": "0.0601 (active)"},
      {"measurement": "normalized growth", "setting": "locus YHR030C, strain SLT2, stronger effect = lower value", "value": "0.133 (active)"},
      {"measurement": "normalized growth", "setting": "locus YHR079C, strain IRE1 (second series), stronger effect = lower value", "value": "0.573 (active)"},
      {"measurement": "normalized growth", "setting": "locus YHR094C, strain hxt1, stronger effect = lower value", "value": "0.911 (active)"},
      {"measurement": "normalized growth", "setting": "locus YHR129C, strain ARP1, stronger effect = lower value", "value": "0.716 (active)"},
      {"measurement": "normalized growth", "setting": "locus YHR142W, strain chs7, stronger effect = lower value", "value": "0.077 (active)"},
      {"measurement": "normalized growth", "setting": "locus YHR200W, strain rpn10, stronger effect = lower value", "value": "0.214 (active)"},
      {"measurement": "normalized growth", "setting": "locus YIL066C, strain RNR3, stronger effect = lower value", "value": "0.45 (active)"},
      {"measurement": "normalized growth", "setting": "locus YIL073C, strain SPO22, stronger effect = lower value", "value": "0.364 (active)"},
      {"measurement": "normalized growth", "setting": "locus YIL125W, strain kgd1, stronger effect = lower value", "value": 1.01},
      {"measurement": "normalized growth", "setting": "locus YIR030C, strain dcg1, stronger effect = lower value", "value": "0.651 (active)"},
      {"measurement": "normalized growth", "setting": "locus YJL092W, strain hpr5, stronger effect = lower value", "value": "0.0575 (active)"},
      {"measurement": "normalized growth", "setting": "locus YJL095W, strain BCK1 (second series), stronger effect = lower value", "value": "0.0537 (active)"},
      {"measurement": "normalized growth", "setting": "locus YJL095W, strain BCK1, stronger effect = lower value", "value": "0.188 (active)"},
      {"measurement": "normalized growth", "setting": "locus YJL115W, strain asf1, stronger effect = lower value", "value": "0.068 (active)"},
      {"measurement": "normalized growth", "setting": "locus YJL129C, strain trk1, stronger effect = lower value", "value": "0.083 (active)"},
      {"measurement": "normalized growth", "setting": "locus YJL134W, strain LCB3, stronger effect = lower value", "value": "0.918 (active)"},
      {"measurement": "normalized growth", "setting": "locus YJL154C, strain vps35, stronger effect = lower value", "value": "0.0563 (active)"},
      {"measurement": "normalized growth", "setting": "locus YJL164C, strain tpk1, stronger effect = lower value", "value": "0.0598 (active)"},
      {"measurement": "normalized growth", "setting": "locus YJL166W, strain qcr8, stronger effect = lower value", "value": "0.0595 (active)"},
      {"measurement": "normalized growth", "setting": "locus YJL168C, strain set2, stronger effect = lower value", "value": "0.826 (active)"},
      {"measurement": "normalized growth", "setting": "locus YJL187C, strain SWE1 (second series), stronger effect = lower value", "value": "0.513 (active)"}
    ]}
  ]
}
